According to ChEMBL document CHEMBL4513216, “Probing the Open Global Health Chemical Diversity Library for Multistage-Active Starting Points for Next-Generation Antimalarials” (ACS Infect Dis, 2020):
The campaign covered roughly 69,000 compounds. About 8,600 (12%) showed an effect of 50% or more. This excerpt belongs to a sample that is enriched for strong results.

Each compound was assayed on Plasmodium berghei (assay: Screen against P. berghei liver stage (PbLuc), transformed with Luciferase, at 10uM). Conditions: tested at 10 uM.
Format: functional, HepG2

Q: With `O=C(CCc1nnc2ccccn2c1=O)NCc1cccnc1` as the compound, how does the INHIBITION read?
A: 37.3%

Q: How did the INHIBITION turn out when `Cn1ccnc1-c1ccc(NCCC2COc3ccccc3O2)nn1` (stereo not given) was run?
A: 34%

Q: With `CNCC(=O)N1CCCCC1c1nccc(C)n1` (stereo not given) as the compound, how does the INHIBITION read?
A: 18.3%

Q: Which INHIBITION does the source give for `COCCNC(=O)NCc1cc(-c2ccncc2)n(C2CCCC2)n1` here?
A: 26.4%

Q: `Cc1nc(NCc2ccc(F)cc2)cc(C2CCCN2)n1` (stereo not given) was tested. Which INHIBITION did it give?
A: 41.5%

Q: For `Cc1nnsc1C(=O)N1CCC(c2nc3ccccc3[nH]2)CC1`, which INHIBITION is on record?
A: 65.4%

Q: How did the INHIBITION turn out when `Cc1ccsc1CN1CCc2nc3ccsc3c(=O)n2CC1` was run?
A: 35.2%

Q: For `CC(=O)NCCCC(=O)N1CCc2[nH]c(-c3ccccc3)nc2C1`, which INHIBITION is on record?
A: 35.8%

Q: How did the INHIBITION turn out when `Cc1ocnc1C(=O)N1CCCN(Cc2cscn2)CC1` was run?
A: 35.3%

Q: For `O=C(NC1CC2(CCN(CCO)CC2)c2ccccc21)c1ccno1` (stereo not given), which INHIBITION is on record?
A: 49.7%

Q: `CCN1CC(COC(=O)c2ccc(Br)cc2F)CC1=O` (stereo not given) was tested. Which INHIBITION did it give?
A: 0.0459%

Q: `CC(C)c1nc2n(n1)CC(NCC(=O)NCCC1=CCCCC1)CC2` (stereo not given) was tested. Which INHIBITION did it give?
A: 51.1%

Q: Which INHIBITION does the source give for `CCc1noc(CNc2cc(F)ccc2OCC2CCCO2)n1` (stereo not given) here?
A: 1.81%

Q: Which INHIBITION does the source give for `COCCN(Cc1ccc(C)cc1)Cc1c[nH]cn1` here?
A: 63.8%

Q: How did the INHIBITION turn out when `Cc1ccc(N(CCC#N)C(=O)CN2CCCC2c2ccsc2)cc1C` (stereo not given) was run?
A: -10.75%

Q: Which INHIBITION does the source give for `CN1C(=O)CC(c2cnn(C)c2)C12CCN(C(=O)c1ccno1)CC2` (stereo not given) here?
A: 14.8%

Q: With `Cc1nn(C)cc1S(=O)(=O)NCC(C)Cn1cc(Cl)cn1` (stereo not given) as the compound, how does the INHIBITION read?
A: 18.4%

Q: `COc1ccc2c(c1)OC1(CCN(Cc3ccc(C)cc3)CC1)CC2=O` was tested. Which INHIBITION did it give?
A: 31.2%

Q: `Cc1cnccc1-c1cnn(CCNC(=O)c2ccncc2)c1C1CC1` was tested. Which INHIBITION did it give?
A: 48%

Q: With `COc1ccc(CNC(Cc2ccsc2)c2ncccc2C)cc1OC` (stereo not given) as the compound, how does the INHIBITION read?
A: 55.05%

Q: How did the INHIBITION turn out when `COc1ccc2c(c1)CN(C)C(=O)CCN2CC(O)C(F)(F)F` (stereo not given) was run?
A: -8.04%

Q: With `CC(C)c1nn(C)c(N(C)C)c1CNCc1cccc(CN(C)C)c1` as the compound, how does the INHIBITION read?
A: 21.8%

Q: `C[C@@H]1CN(C2(C(=O)N3CCSCC3)Cc3ccccc3C2)C[C@H](C)O1` was tested. Which INHIBITION did it give?
A: 73.9%

Q: Which INHIBITION does the source give for `COc1ccc(CNC(=O)NC2CCN(C)CC2)c(C(F)(F)F)c1` here?
A: 33.8%

Q: How did the INHIBITION turn out when `CC(C)n1ccnc1C1CCN(c2nccc(C(F)(F)F)n2)CC1` was run?
A: 11.5%

Q: Which INHIBITION does the source give for `CC(=O)NCC1CCN(C(=O)NCCc2ccc(Cl)s2)CC1` here?
A: 13.3%

Q: `CCOc1ccc(C(=O)CCC(=O)N(C)Cc2snnc2C)cc1C` was tested. Which INHIBITION did it give?
A: 29.7%

Q: `Cc1ccc(OCC(C)NS(=O)(=O)N(C)C)cc1` (stereo not given) was tested. Which INHIBITION did it give?
A: 51.5%

Q: Which INHIBITION does the source give for `O=C(NCC1(O)COCCN(Cc2cccc(O)c2)C1)c1cnccn1` (stereo not given) here?
A: -25.3%

Q: How did the INHIBITION turn out when `CC1c2ncc(Cn3cncn3)n2CCN1C1CCOCC1` (stereo not given) was run?
A: 2.01%
